In the supplement of paper PMC6992640:
± gives the standard deviation of the averaged measurements.

What was measured:
Assay in all cases: cell viability (% of vehicle); higher = less cytotoxic
Details in all cases: 10 µM; 72 h
HCI01 = tested on: HCI01 (cells of a triple-negative basal-like breast cancer xenograft)
HCI03 = tested on: HCI03 (cells of an ER-positive luminal breast cancer xenograft)
HCI09 = tested on: HCI09 (cells of a triple-negative luminal androgen receptor type breast cancer xenograft)
HCI11 = tested on: HCI11 (cells of an ER-positive luminal breast cancer xenograft)
HCI13 = tested on: HCI13 (cells of an ER-positive luminal breast cancer xenograft)
HCI16 = tested on: HCI16 (cells of a triple-negative basal-like breast cancer xenograft)
UCD52 = tested on: UCD52 (cells of a triple-negative basal-like breast cancer xenograft)
WHIM2 = tested on: WHIM2 (cells of a triple-negative basal-like breast cancer xenograft)
WHIM30 = tested on: WHIM30 (cells of a triple-negative basal-like breast cancer xenograft)
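Further: PDX cells carrying CMV promoter-driven luciferase, viability read as total photon flux per second by IVIS imaging following D-luciferin, vehicle control 0.1% DMSO.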

SMILES | cell viability (HCI01) | cell viability (HCI03) | cell viability (HCI09) | cell viability (HCI11) | cell viability (HCI13) | cell viability (HCI16) | cell viability (UCD52) | cell viability (WHIM2) | cell viability (WHIM30)
COc1ccccc1OCC(O)CN1CCN(CC(=O)Nc2c(C)cccc2C)CC1 (stereo unspecified) [Ranolazine] | 136 ± 2.8 | 96.3 | 134 ± 75 | 103 | 120 ± 35 | 120 | 89.4 ± 19 | 109 ± 19 | 130 ± 17
NCCS(=O)(=O)O [Taurine] | 105 ± 23 | 119 | 101 ± 18 | 86.6 | 61.4 ± 7.8 | 115 | 75.92 ± 0.27 | 109 ± 19 | 115 ± 9.7
CCC1OC(=O)CC(O)C(C)C(OC2OC(C)C(O)C(N(C)C)C2O)C(CCN2CC(C)CC(C)C2)CC(C)C(=O)C=CC(C)=CC1COC1OC(C)C(O)C(OC)C1OC (stereo unspecified) [Tilmicosin] | 89.4 ± 32 | 116 | 82 ± 4.8 | 80.9 | 99.5 ± 6.4 | 102 | 77.7 ± 9.9 | 84.1 ± 3.9 | 97 ± 10
CC1C=CC=CC=CC=CC=CC=CC=CC(OC2OC(C)C(O)C(N)C2O)CC2OC(O)(CC(O)CC(O)C(O)CCC(O)CC(O)CC(=O)OC(C)C(C)C1O)CC(O)C2C(=O)O (stereo unspecified) [Amphotericin B] | 108 ± 19 | 116 | 105 ± 2.6 | 109 | 107 ± 18 | 107 | 82.2 ± 5.4 | 95.2 ± 23 | 127 ± 1.4
COc1ccccc1N1CCN(CC(O)COc2cccc3ccccc23)CC1 (stereo unspecified) [Naftopidil] | 116 ± 8.4 | 84.3 | 87.2 ± 14 | 107 | 103 ± 19 | 108 | 67.4 ± 2.8 | 89.8 ± 24 | 104 ± 12
NC(=O)c1ccc(I)c([N+](=O)[O-])c1 [Iniparib (BSI-201)] | 121 ± 21 | 198 | 123 ± 20 | 82.6 | 124 ± 31 | 106 | 114 ± 5.4 | 181 ± 22 | 129 ± 22
CCC(C)C(=O)OC1CC(O)C=C2C=CC(C)C(CCC(O)CC(O)CC(=O)[O-])C21.[Na+] (stereo unspecified) [Pravastatin sodium] | 142 ± 13 | 184 | 126 ± 28 | 113 | 142.3 ± 0.11 | 152 | 100 ± 3.8 | 105 ± 20 | 156 ± 1.8
Nc1nc(=O)c2c(CCc3ccc(C(=O)NC(CCC(=O)[O-])C(=O)[O-])cc3)c[nH]c2[nH]1.[Na+].[Na+] (stereo unspecified) [Pemetrexed] | 94.1 ± 3.5 | 102 | 88.7 ± 10 | 92.9 | 105 ± 5.3 | 105 | 93.4 ± 13 | 95.2 ± 9.6 | 130 ± 10
COc1cc(Nc2ncc3c(n2)-c2ccc(Cl)cc2C(c2c(F)cccc2OC)=NC3)ccc1C(=O)O [MLN8237 (Alisertib)] | 80 ± 15 | 118 | 106 ± 32 | 100 | 94.9 ± 14 | 87.9 | 64.6 ± 12 | 80.1 ± 8.5 | 156 ± 12
CCCCC1C(=O)N(c2ccccc2)N(c2ccccc2)C1=O [Phenylbutazone] | 89.4 ± 24 | 129 | 86.7 ± 11 | 97.2 | 127.3 ± 0.28 | 120 | 88.9 ± 1.4 | 89 ± 23 | 119 ± 3.8
COc1cc(OC)c(C(=O)CCCN2CCCC2)c(OC)c1.Cl [Buflomedil HCl] | 95.4 ± 3.3 | 131 | 95.6 ± 15 | 94.4 | 86.6 ± 2.6 | 122 | 92.5 ± 16 | 117 ± 28 | 134 ± 2.4
FC(F)(F)c1ccc(C=Cc2nc(COc3ccc(CCCCn4ccnn4)cc3)co2)cc1 [Mubritinib (TAK 165)] | 111 ± 4 | 89.9 | 26.1 ± 3.1 | 62.2 | 65.54 ± 0.49 | 124 | 56.43 ± 0.074 | 120 ± 31 | 63.1 ± 6.1
CC(CN1CC(=O)NC(=O)C1)N1CC(=O)NC(=O)C1 (stereo unspecified) [Dexrazoxane] | 83 ± 6.2 | 148 | 102 ± 20 | 92.4 | 110 ± 13 | 103 | 100.8 ± 0.77 | 75.7 ± 5.5 | 131.05 ± 0.028
CC1=C(CC(=O)O)c2cc(F)ccc2C1=Cc1ccc(S(C)=O)cc1 (stereo unspecified) [Sulindac] | 92.1 ± 23 | 89.2 | 81.5 ± 4.2 | 76.2 | 108 ± 0.55 | 119 | 97.3 ± 3.1 | 88.7 ± 6.6 | 104 ± 13
CN1CCC(=C2c3ccccc3CCn3c(C=O)cnc32)CC1 [Alcaftadine] | 94.1 ± 31 | 117 | 94.3 ± 18 | 86.9 | 120 ± 20 | 124 | 92.4 ± 10 | 97.9 ± 3.4 | 114 ± 6.9
C[N+](C)(C)CCO.[Cl-] [Choline Chloride] | 135 ± 42 | 120 | 89.2 ± 11 | 78.8 | 73.78 ± 0.7 | 116 | 85.6 ± 10 | 105 ± 17 | 101 ± 3.5
CCn1cc(C(=O)O)c(=O)c2ccc(C)nc21 [Nalidixic acid] | 86 ± 19 | 114 | 96.6 ± 10 | 92.1 | 113 ± 3 | 103 | 79 ± 6.3 | 87.7 ± 7.2 | 112 ± 12
Cl.Nc1ncnc2nc[nH]c12 [Adenine HCl] | 124 ± 9.7 | 126 | 112 ± 4.7 | 117 | 87.7 ± 10 | 147 | 165 ± 5.9 | 106 ± 4.3 | 101 ± 7.6
CCOC(=O)C1=C[C@]2(CC)CCCN3CCc4c(n1c1ccccc41)[C@@H]32 [Vinpocetine] | 107 ± 21 | 108 | 94.4 ± 14 | 106 | 88.5 ± 11 | 112 | 110 ± 9 | 93.4 ± 7.8 | 125 ± 11
